Values joined by “and” are separate entries in the source; they are usually repeats but may differ in a detail not shown here. Identical values can stand only once. About 1,900 (0.58%) of roughly 330,000 compounds were called active. Roughly 4% stayed inconclusive and do not appear here. Only a sample is shown. Measured potencies and affinities stand elsewhere. Values without a mark were called inactive. No stated cut-off is given here; in the data, inconclusive means inhibition above about 70% without an active follow-up result; inactive means below that.
Test: M. tuberculosis growth inhibition, HTS (AID 449762);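 further: bacterial growth assessed after seven days of incubation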
Settings: M. tuberculosis H37Rv growth inhibition, 7H9 media; at 25 µM; active compounds read high

Row | Compound | inhibition
1 | Cc1ccc(N2C(=O)C3CCCN3C2=S)c(C)c1 (stereo not given) | 5.68%
2 | NS(=O)(=O)c1ccc(S(=O)(=O)c2ccccc2)nc1 | 1.3%
3 | Nc1ncc([N+](=O)[O-])cc1S(=O)(=O)c1ccccc1 | 2.55%
4 | C#CCNC(=O)C1=C[C@@H](C)C[C@@H](OCc2ccc(CO)cc2)O1 | 2.19%
5 | COc1ccc(-c2cc(-n3c(C(F)(F)F)nc4ccccc43)n(CCC#N)n2)cc1 | 5.23%
6 | COc1ccc(-c2cc3nc(-c4ccccc4)cc(N4CCC(O)CC4)n3n2)cc1 | 8.92%
7 | Cc1ccc(S(=O)(=O)Nc2c(C)n(C)n(-c3ccccc3)c2=O)cc1C(=O)NCc1ccccc1 | -5.64%
8 | Cc1nc2ccc(N=NC3=C(O)CC(C)(C)CC3=O)cc2s1 | 1.45%
9 | COc1ccc(N=NC2=C(O)CC(C)(C)CC2=O)cc1 | -3.64%
10 | COc1ccc(CCN2CC(O)=C(c3nc(C)cs3)C2=N)cc1OC | 7.01%
11 | COc1cccc(OCc2cc(C(=O)NCCN3CCCCC3CO)no2)c1 (stereo not given) | -19.8%
12 | Cc1ccc(NNc2c(C)nc3ccccc3nc2=O)cc1 | 42.5%
13 | Cc1ccc2nc(-c3ccccc3)c(-c3ccccc3)nc2c1 | 2.44%
14 | O=C(Nc1ccc(S(=O)(=O)Nc2ncccn2)cc1)c1ccco1 | -1.81%
15 | COc1ccc(/C=C2\SC(=O)N(CCNC(=O)Cn3[nH]c(=O)c4ccccc4c3=O)C2=O)cc1 | 1.03%
16 | COc1ccc(C2SCC(=O)N2c2ccc(C)cc2)cc1 (stereo not given) | -1.14%
17 | COc1ccc(C2CC(c3cccs3)=NN2S(C)(=O)=O)cc1 (stereo not given) | -0.06%
18 | O=C(O)C1CC(c2ccccc2)=Nc2ccccc2S1 (stereo not given) | 13.4%
19 | CCC(=O)N1N=C(c2ccccc2)CC1c1ccc([N+](=O)[O-])cc1 (stereo not given) | 2.69%
20 | COc1ccc(O)c(C2=Nc3ccccc3N=C(c3cccs3)C2)c1 | -0.29%
21 | O=C(Nc1ccccc1)N1CCC(O)(c2cccc(C(F)(F)F)c2)CC1 | 1.21%
22 | CCN(CC)CCCN=C1N[C@@H](c2cccc(F)c2)C(C(=O)OC)=C(C)N1Cc1ccccc1 | -0.31%
23 | CC(C)C(NC(=O)OCc1ccccc1)C(=O)OCC(=O)NCc1ccco1 (stereo not given) | 8.7%

Row | Compound | inhibition
24 | Cc1ccc(C(=O)NNC(=O)c2cccc(C)c2)cc1 | -4.89%
25 | CCOc1ccc(S(=O)(=O)Nc2ncn[nH]2)cc1 | 1.15%
26 | CCOC(=O)c1c(C)n(C)c2ccc(OC(=O)c3ccc([N+](=O)[O-])cc3)cc12 | 25.7%
27 | COc1ccc2c(c1)c(C(C)=O)c(C)n2C | 4.3%
28 | CC12CCC(=O)N1C(C(=O)N1CCN(c3ccc(C(F)(F)F)cc3[N+](=O)[O-])CC1)CS2 (stereo not given) | 4.09%
29 | CC1(c2nnc(-c3ccccc3)o2)CC(c2ccncc2)=NO1 (stereo not given) | 10.1%
30 | CC1(c2nnc(-c3ccccc3)o2)CC(c2ccccc2)=NO1 (stereo not given) | 4.65%
31 | Cc1nc(C)c(-c2csc(Nc3ccccn3)n2)s1 | 5.67%
32 | O=S(=O)(c1cccc2cccnc12)N1CCN(c2ccccn2)CC1 | -2.85%
33 | COc1ccc(S(=O)(=O)N2CCN(CC(=O)Nc3ccccc3OC)CC2)cc1 | 5.95%
34 | FC(F)Oc1ccc(NC(=S)Nn2cnnc2)cc1 | -3%
35 | COc1ccc(CNC(=O)C[C@H]2C(=O)N(c3ccccc3)C[C@@H]2Cc2ccccc2)cc1 | 0.74%
36 | CC1Cc2ccccc2N1C(=O)CSc1nc2ccccc2n1CC(=O)N1CCOCC1 (stereo not given) | 7.22%
37 | C=CCNC(=O)c1onc(CSc2ccc(Cl)cc2)c1C(=O)NCC=C | 27.7%
38 | C=CCNC(=O)c1onc(CSc2ccc(OC)cc2)c1C(=O)O | 4.85%
39 | CCN(CC)S(=O)(=O)c1ccc(N2CCCC2)c(NC(=O)C2=COCCO2)c1 | -7.17%
40 | Cn1c(CSCc2ccc(F)cc2)n[nH]c1=S | -6.48%
41 | FC(F)(F)c1cccc(-c2cc(C3CCNCC3)[nH]n2)c1 | 6.36%
42 | COC(=O)CCN1CCC(c2cc(-c3cccc(C(F)(F)F)c3)n[nH]2)CC1 | 5.38%
43 | O=C(CC1C(=O)NCCN1Cc1ccc(F)cc1)NCCCn1cccn1 (stereo not given) | -1%
44 | O=S(=O)(NCCc1cn2ccccc2n1)c1ccc2c(c1)OCCO2 | -2.59%
45 | Cc1c(C(=O)NCc2ccc(S(N)(=O)=O)cc2)oc2ccc(Cl)cc12 | -4.55%
46 | COc1cc2nc(N3CCNCC3)nc(N)c2cc1OC | -16.4%

Row | Compound | inhibition
47 | COc1cc2nc(N3CCN(C(=O)c4ccco4)CC3)nc(N)c2cc1OC | -7.62% and 1.49%
48 | COc1cc2nc(Nc3cccc(F)c3)nc(N)c2cc1OC | 34.9%
49 | COc1cc2nc(Nc3ccc(F)cc3)nc(N)c2cc1OC | 23.2%
50 | CCn1c(O)c(N=Nc2cccc(S(=O)(=O)N3CCOCC3)c2)c(=O)n(CC)c1=S | -2.11%
51 | O=C(Nc1cccc(C(=O)N2CCCc3ccccc32)c1)c1ccccc1 | 6.88%
52 | COc1ccccc1C(=O)NC(=O)Nc1c(C)cc(C)cc1C | 1.95%
53 | COc1ccc(-c2nc(-c3ccncc3)no2)c(OC)c1 | 4.47%
54 | COc1ccc(S(=O)(=O)N2CCC(c3cc(-c4cccc5ccccc45)n[nH]3)CC2)cc1 | 66.5%
55 | COc1ccc(S(=O)(=O)Nc2c(F)cccc2F)cc1 | 6.44%
56 | COc1cccc(NS(=O)(=O)c2nc3nc(C)cc(C)n3n2)c1 | -2.88%
57 | COc1ccc(CNS(=O)(=O)c2cc3c4c(c2)C(C)C(=O)N4CCC3)cc1 (stereo not given) | -1.95%
58 | COc1ccc(CCC(=O)NCCS(=O)(=O)N2CCN(c3ccccc3F)CC2)cc1 | 9.75%
59 | CN1CCCN(C(=O)c2cccc(Br)c2)CC1 | -4.86%
60 | CC(C)Nc1nc(-c2ccccn2)nc(-c2ccccc2)c1C#N | -1.18%
61 | c1ccc(-c2ccccn2)nc1 | 11.8%
62 | c1ccc(-c2nnc(-c3ccccn3)c(-c3ccccn3)n2)nc1 | 0.73%
63 | c1ccc(-c2nc(-c3ccccn3)nc(-c3ccccn3)n2)nc1 | 14.8%
64 | O=C(NCC(c1cccnc1)N1CCN(c2ccc(F)cc2)CC1)Oc1ccccc1 (stereo not given) | -8.33%
65 | CCc1cccc(NC(=O)CCCN2C(=O)NC(C)(C)C2=O)c1 | -11.7%
66 | C[C@@H]1CCCCCCCCC(=O)OCCN(C(=O)OC(C)(C)C)[C@H](C)CCCCCCCCC(=O)OCCN1C(=O)OC(C)(C)C | 3.06%
67 | C[C@@H]1CCCCCCCCC(=O)OCCN(C(=O)OC(C)(C)C)[C@H](C)CCCCCCCCC(=O)OCCN(C(=O)OC(C)(C)C)[C@H](C)CCCCCCCCC(=O)OCCN(C(=O)OC(C)(C)C)[C@H](C)CCCCCCCCC(=O)OCCN1C(=O)OC(C)(C)C | -0.93%
68 | COc1ccc(N2CCN(C(=O)CCNS(=O)(=O)c3ccc(C)cc3)CC2)cc1 | -1.98%
69 | C[C@H](NC(=O)N1CCn2c1nc1ccccc12)C(=O)N1CCCCC1 | -4.78%

Row | Compound | inhibition
70 | CN(CCOc1ccccc1)C(=O)C1CCC(=O)N(CCCN2CCOCC2)C1 (stereo not given) | 14.5%
71 | Nc1nc2ccccc2n1CCOc1ccc(Cl)cc1 | 9.81%
72 | Nc1nc2ccccc2n1CCOc1ccc(F)cc1 | 41.5%
73 | CN(C)S(=O)(=O)c1cc(NC(=O)CN2CCN(c3ccccc3)CC2)ccc1Cl | 1.87%
74 | Cc1cc(C2=NNC(=NC3CC3)SC2)c(C)n1-c1c(C)n(C)n(-c2ccccc2)c1=O | 0.5%
75 | c1ccc2c(C3=NNC(=NC4CC4)SC3)c[nH]c2c1 | -4.02%
76 | CN=C1NN=C(c2cc(C)n(-c3c(C)n(C)n(-c4ccccc4)c3=O)c2C)CS1 | 10.5%
77 | CCN=C1NN=C(c2c[nH]c3ccccc23)CS1 | 0.3%
78 | COc1ccc(CC(=O)Nc2ccc(C#N)c(Cl)c2)cc1S(=O)(=O)N1CCOCC1 | 3.7%
79 | COc1ccnc(Oc2ccc(F)cc2)c1C(=O)N/C=N/OCc1cccc(F)c1 | 24.6%
80 | CC(C)(C)C1CCc2c(sc3nc(SCC(=O)O)nc(N)c23)C1 (stereo not given) | 6.02%
81 | NC(=O)CSc1nc(N)c2c3c(sc2n1)CCCCC3 | 42.6%
82 | Cc1nc(N2CCN(C(=O)c3cnccn3)CC2)c2c3c(sc2n1)CC(C(C)(C)C)CC3 (stereo not given) | -2.07%
83 | C=C(C)CSc1nnc2n(C)c(=O)c3c4c(sc3n12)CCC4 | 4.7%
84 | CCCSc1nnc2n(C)c(=O)c3c4c(sc3n12)CCC4 | 9.4%
85 | CC(=O)N1CCN(c2nc(C)nc3sc4c(c23)CCC(C)C4)CC1 (stereo not given) | -0.41%
86 | CC(C)(C)[C@H]1COC(=O)[C@@H](Cc2ccc(F)cc2)C/C=C\C[C@@H](CC(=O)N[C@@H](CO)Cc2ccccc2)C(=O)N1 | -8.38%
87 | Cc1cc(OCC(=O)NCCCN2CCOCC2)c2c(C)cc(=O)oc2c1 | 3.65%
88 | O=C(Cc1c(Cl)cccc1Cl)N1CCN(Cc2ccccc2)CC1 | 7.3%
89 | C/C(=N\NC(=O)c1ccc(Cn2cc(Br)cn2)o1)c1cccc(NC(=O)C(C)(C)C)c1 | -8.27%
90 | COc1cccc(CN(C)CC(=O)Nc2ccccc2C(=O)Nc2ccccc2)c1OC | -3.55%

From PubChem BioAssay AID449762 (Southern Research Specialized Biocontainment Screening …, 2010)
